# Experimental data as given in ChEMBL document CHEMBL3988442, “University of Dundee, Small-Polar-MMV Screening Library” (2021).
# For some assays here: Potency and affinity values are given separately.
# Columns and labels:
# Set-up in all cases: scale not given: direction of the effect not stated beside the values
# [1] = biological target: Protein translocase subunit SecA (Escherichia coli (strain K12)) (UniProt P10408); assay: Assay to Identify E. coli SecA ATPase Inhibitors; assay type: functional; conditions: 30 µM
# Sequence of Protein translocase subunit SecA (Escherichia coli (strain K12)) (P10408 whole entry): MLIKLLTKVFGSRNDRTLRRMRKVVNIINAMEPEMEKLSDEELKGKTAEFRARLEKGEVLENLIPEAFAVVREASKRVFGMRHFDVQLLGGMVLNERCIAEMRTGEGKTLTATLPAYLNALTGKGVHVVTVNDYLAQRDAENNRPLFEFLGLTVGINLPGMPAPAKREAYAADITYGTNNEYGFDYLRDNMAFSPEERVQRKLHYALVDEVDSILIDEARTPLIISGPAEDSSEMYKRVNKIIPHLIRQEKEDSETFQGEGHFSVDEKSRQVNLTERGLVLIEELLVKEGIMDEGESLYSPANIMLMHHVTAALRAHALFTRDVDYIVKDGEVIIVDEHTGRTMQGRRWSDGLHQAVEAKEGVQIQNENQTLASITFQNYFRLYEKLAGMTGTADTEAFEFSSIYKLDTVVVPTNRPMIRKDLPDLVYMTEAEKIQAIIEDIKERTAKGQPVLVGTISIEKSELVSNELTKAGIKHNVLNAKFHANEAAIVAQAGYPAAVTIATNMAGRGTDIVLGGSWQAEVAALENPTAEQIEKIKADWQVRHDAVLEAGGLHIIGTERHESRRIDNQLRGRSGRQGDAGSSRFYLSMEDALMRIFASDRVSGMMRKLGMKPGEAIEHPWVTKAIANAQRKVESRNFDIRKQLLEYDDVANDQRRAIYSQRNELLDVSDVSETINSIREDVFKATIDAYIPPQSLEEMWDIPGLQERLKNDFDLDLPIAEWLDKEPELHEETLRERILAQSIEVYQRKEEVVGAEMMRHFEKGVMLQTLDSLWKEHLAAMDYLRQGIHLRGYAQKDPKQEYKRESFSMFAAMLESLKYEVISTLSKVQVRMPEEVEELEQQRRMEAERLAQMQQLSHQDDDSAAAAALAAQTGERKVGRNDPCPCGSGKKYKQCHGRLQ
# [2] = biological target: T1, Ubiquitin-activating enzyme e1, putative (Leishmania donovani (strain BPK282A1)) (UniProt E9BSI1); assay: Leishmania donovani Ubiquitin Activating Enzyme (LdE1); assay type: functional; conditions: 30 µM
# T1 sequence (whole entry): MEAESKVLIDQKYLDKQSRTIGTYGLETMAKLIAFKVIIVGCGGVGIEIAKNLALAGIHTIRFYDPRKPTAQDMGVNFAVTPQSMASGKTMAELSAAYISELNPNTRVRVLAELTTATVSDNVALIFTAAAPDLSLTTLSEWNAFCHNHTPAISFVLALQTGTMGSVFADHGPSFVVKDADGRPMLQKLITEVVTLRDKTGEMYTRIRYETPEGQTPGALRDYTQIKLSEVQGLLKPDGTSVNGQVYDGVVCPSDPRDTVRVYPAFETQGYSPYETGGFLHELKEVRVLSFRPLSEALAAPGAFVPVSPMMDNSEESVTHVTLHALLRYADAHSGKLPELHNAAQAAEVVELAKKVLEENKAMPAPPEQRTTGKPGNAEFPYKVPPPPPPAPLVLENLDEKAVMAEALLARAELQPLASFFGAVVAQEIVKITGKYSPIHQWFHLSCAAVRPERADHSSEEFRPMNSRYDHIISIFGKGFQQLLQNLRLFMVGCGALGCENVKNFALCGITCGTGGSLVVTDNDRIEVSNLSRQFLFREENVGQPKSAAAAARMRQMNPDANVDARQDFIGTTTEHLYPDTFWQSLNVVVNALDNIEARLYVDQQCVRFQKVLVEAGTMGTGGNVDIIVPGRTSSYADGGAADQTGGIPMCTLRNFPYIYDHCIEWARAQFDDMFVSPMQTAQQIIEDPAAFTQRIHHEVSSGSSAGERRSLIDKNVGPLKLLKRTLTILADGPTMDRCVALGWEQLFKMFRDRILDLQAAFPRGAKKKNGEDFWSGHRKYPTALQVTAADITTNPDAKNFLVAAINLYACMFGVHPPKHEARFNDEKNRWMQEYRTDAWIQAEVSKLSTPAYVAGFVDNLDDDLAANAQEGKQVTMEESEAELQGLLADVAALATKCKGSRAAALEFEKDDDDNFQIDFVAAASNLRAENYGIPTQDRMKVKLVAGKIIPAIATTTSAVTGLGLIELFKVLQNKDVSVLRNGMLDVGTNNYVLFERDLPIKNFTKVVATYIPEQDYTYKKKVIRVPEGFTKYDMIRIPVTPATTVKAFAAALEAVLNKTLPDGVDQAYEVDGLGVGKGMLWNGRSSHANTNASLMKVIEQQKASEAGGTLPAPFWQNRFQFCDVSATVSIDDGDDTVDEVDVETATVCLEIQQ
# [3] = biological target: AMP-activated protein kinase, AMPK (Homo sapiens) (UniProt P54646+O43741+P54619+Q9UGJ0+Q9Y478+Q13131+Q9UGI9); assay: AMP-dependent Kinase enzyme assay. An in vitro enzyme assay that detects ADP turnover that is directly proportional to AMPK activity. This uses naive AMPK that is activated during the assay with MK-8722; assay type: functional; conditions: 30 µM
# [4] = biological target: Sialic acid-binding Ig-like lectin 9 (Homo sapiens) (UniProt Q9Y336); assay: Hs-Siglec9 ALPHAscreen SOP 20170721; conditions: 10 µM
# Sequence of Sialic acid-binding Ig-like lectin 9 (Homo sapiens) (Q9Y336 whole entry): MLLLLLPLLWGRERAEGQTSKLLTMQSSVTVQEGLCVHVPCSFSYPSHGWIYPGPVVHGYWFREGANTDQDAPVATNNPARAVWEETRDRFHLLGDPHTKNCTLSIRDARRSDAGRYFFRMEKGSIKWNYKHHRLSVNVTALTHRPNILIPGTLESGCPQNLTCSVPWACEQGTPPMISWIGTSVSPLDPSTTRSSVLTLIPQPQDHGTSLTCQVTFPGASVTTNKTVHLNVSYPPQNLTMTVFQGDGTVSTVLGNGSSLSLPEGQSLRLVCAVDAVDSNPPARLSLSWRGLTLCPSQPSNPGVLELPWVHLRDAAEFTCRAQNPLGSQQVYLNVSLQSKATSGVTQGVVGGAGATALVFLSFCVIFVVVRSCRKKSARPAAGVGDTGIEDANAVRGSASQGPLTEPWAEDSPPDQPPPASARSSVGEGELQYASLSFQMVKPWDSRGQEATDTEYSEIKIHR
# Trypanosoma cruzi = assay: Trypanosoma cruzi phosphomannomutase and mannose-1-phosphate guanylyltransferase assay; assay type: functional; conditions: 10 µM
# [5] = biological target: T2, Arginase-2, mitochondrial (Homo sapiens) (UniProt P78540); assay: in vitro enzyme assay to detect the production of urea directly proportional to the activity of Arginase II; assay type: functional; conditions: 33.3 µM; note: in the data most compounds retested in dose-response had high values
# T2 sequence (whole entry): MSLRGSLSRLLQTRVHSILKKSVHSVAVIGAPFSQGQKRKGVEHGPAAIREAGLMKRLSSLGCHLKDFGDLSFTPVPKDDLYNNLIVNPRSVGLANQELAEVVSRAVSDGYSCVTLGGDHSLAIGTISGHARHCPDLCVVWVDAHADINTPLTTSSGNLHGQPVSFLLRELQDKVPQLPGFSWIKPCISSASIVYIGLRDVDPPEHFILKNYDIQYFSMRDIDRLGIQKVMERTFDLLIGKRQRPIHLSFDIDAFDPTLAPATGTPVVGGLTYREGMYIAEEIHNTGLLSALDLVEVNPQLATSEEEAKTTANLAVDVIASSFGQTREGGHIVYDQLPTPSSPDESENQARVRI
# [6] = biological target: T3, Proteasome subunit beta (Trypanosoma cruzi) (UniProt O96673); assay: Trypanosoma cruzi proteasome chymotrypsin-like activity (TcProtChymo) assay.; note: in the data most compounds retested in dose-response had high values; assay type: functional; conditions: 9.37 µM
# T3 sequence (whole entry): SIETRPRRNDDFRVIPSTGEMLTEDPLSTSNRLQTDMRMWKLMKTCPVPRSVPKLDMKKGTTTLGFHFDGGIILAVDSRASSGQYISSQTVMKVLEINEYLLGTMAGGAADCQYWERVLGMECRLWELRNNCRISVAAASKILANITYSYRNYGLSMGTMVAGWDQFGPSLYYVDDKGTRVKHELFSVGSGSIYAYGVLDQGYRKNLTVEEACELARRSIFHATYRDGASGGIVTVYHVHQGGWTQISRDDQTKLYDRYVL
# Homo sapiens = species on record: Homo sapiens; assay: To identify inhibition of the IFN signalling (Jak-Stat) pathway via expression of an eGFP reporter gene under the control of an IFN-stimulated response element (ISRE) containing MxA promoter.; assay type: functional; conditions: 30 µM
# [7] = biological target: T4, Tyrosyl-tRNA synthetase, putative (Trypanosoma cruzi (strain CL Brener)) (UniProt Q4DSP6); assay: Trypanosoma cruzi tyrosyl tRNA synthetase (TcYRS) _High Tyrosine SOP; assay type: functional; conditions: 30 µM; note: in the data most compounds retested in dose-response had high values
# T4 sequence (whole entry): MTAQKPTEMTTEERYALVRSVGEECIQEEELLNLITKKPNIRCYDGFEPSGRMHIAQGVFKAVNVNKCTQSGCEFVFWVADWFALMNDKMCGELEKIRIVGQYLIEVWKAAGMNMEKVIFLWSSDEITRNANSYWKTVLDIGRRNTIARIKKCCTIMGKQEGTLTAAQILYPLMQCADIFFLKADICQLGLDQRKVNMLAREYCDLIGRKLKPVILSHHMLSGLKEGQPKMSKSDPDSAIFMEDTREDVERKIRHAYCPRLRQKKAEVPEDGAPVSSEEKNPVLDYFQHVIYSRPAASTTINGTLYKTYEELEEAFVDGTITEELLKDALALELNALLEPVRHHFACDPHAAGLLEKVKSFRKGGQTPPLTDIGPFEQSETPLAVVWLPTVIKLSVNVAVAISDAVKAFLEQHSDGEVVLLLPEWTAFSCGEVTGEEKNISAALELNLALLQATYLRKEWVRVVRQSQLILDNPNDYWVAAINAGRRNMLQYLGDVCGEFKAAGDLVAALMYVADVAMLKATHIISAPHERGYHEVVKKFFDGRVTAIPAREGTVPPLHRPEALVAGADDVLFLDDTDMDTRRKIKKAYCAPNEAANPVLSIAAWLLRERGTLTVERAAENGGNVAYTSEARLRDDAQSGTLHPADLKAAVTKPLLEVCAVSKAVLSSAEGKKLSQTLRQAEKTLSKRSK
# [8] = biological target: T4, Tyrosyl-tRNA synthetase, putative (Trypanosoma cruzi (strain CL Brener)); assay: Trypanosoma cruzi tyrosyl tRNA synthetase (TcYRS) SOP; assay type: functional; conditions: 30 µM
# [9] = biological target: Chromo domain-containing protein 1 (Saccharomyces cerevisiae (strain ATCC 204508 / S288c) (Baker's yeast)) (UniProt P32657); assay: ScCHD-1 Enzyme Inhibition Assay; assay type: functional; conditions: 30 µM; note: in the data most compounds retested in dose-response had high values
# Sequence of Chromo domain-containing protein 1 (Saccharomyces cerevisiae (strain ATCC 204508 / S288c) (Baker's yeast)) (P32657 whole entry, the tested form may be a part): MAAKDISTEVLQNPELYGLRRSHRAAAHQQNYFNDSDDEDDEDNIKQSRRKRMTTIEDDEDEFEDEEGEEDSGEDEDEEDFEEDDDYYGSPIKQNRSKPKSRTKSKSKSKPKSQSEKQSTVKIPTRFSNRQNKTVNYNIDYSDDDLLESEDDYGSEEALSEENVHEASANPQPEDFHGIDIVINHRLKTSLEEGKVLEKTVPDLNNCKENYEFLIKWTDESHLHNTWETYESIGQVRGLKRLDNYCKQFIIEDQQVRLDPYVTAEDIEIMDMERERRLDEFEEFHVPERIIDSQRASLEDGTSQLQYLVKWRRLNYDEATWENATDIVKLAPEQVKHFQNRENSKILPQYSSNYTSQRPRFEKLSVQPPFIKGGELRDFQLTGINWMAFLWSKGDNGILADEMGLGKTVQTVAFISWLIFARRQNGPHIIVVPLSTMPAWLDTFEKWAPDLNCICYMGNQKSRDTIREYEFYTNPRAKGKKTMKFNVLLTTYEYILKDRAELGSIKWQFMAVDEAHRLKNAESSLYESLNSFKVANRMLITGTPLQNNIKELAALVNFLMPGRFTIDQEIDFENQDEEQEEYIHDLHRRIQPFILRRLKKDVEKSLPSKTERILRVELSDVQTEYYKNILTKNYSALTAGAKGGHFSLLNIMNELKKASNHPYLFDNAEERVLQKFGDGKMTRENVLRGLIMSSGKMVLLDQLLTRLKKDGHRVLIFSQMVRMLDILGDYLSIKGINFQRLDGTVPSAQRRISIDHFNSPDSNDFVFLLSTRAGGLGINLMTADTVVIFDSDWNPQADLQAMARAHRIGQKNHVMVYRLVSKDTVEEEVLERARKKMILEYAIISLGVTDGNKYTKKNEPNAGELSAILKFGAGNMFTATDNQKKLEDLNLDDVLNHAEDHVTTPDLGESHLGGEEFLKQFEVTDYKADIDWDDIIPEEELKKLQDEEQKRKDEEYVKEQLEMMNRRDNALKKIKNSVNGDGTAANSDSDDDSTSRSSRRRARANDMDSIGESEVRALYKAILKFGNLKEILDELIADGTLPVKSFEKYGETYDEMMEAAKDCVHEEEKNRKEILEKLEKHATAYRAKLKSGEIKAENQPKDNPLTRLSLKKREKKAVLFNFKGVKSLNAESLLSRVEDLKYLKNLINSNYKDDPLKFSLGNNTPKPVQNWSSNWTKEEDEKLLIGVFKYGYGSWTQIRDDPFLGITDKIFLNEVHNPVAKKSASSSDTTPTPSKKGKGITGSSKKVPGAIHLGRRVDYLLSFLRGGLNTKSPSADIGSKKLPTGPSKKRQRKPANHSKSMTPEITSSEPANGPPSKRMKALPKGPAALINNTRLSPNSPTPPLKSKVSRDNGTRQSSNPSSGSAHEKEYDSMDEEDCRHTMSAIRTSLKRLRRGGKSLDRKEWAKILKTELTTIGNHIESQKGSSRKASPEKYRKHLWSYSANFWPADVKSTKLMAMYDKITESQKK
SMILES,Percent Effect [1],Percent Effect [2],Percent Effect [3],Percent Effect [4],Percent Effect (Trypanosoma cruzi),Percent Effect [5],Percent Effect [6],Percent Effect (Homo sapiens),Percent Effect [7],Percent Effect [8],Percent Effect [9]
COC(=O)c1ccc(N2CCN(C(=O)c3cnn(C)c3)C(C)C2)cc1 (stereo not given),-5.55%,17.7%,-10.6%,11.1%,6.14%,-1.52%,11.9%,9.04%,2.46%,13.9%,-12.4%
COc1cccc(-c2noc(-c3ccc(NCC4CC4)nc3)n2)c1OC,-6.26%,0%,-3.38%,6.76%,8.47%,2.08%,11%,31.3%,4.92%,13.6%,-1.62%
Cc1ccc(C(=O)N2CCN(S(C)(=O)=O)CC2)cc1N1CCNC1=O,-5.92%,8%,3.73%,15.8%,2.24%,5.73%,15.5%,16.6%,6.01%,11.1%,-6.07%
CSCC(=O)N1CCCN(c2ccccc2C)CC1,-7.55%,2.7%,-2.83%,-3.96%,-5.18%,-0.248%,1.8%,4.54%,1.07%,6.17%,-3.91%
O=C(c1ccoc1)N1CCCn2cnc(COCC3CC3)c2C1,-3.46%,13.5%,6.15%,-4.88%,1.07%,9.24%,22.1%,0.302%,2.16%,15.4%,-0.464%
CN(CCCOc1ccccc1)C(=O)CN1CCc2cncnc2C1,-1.71%,26.3%,-41.1%,4.54%,9.24%,-0.719%,10.6%,-5.43%,30.1%,38.3%,-11.5%
CCn1cc(CN2CCCN(C(=O)C3=NN(C)C(=O)CC3)CC2)cn1,0.989%,18.2%,0.0374%,-13.6%,-0.686%,6.11%,13.7%,29.5%,5.71%,0%,-17.5%
O=C(c1ccco1)N1CCOCC2(CCN(C3CCOCC3)C2)C1 (stereo not given),-0.734%,1.33%,-1.65%,3.4%,-7.47%,-2.29%,7.95%,2.53%,0%,5.13%,-6.06%
Cc1ccoc1C(=O)N1CC[C@H]2O[C@@H](C)C[C@H]2C1,-5.4%,21.3%,-6.43%,2.33%,5.6%,-45.3%,9.06%,2.95%,8.33%,22.5%,-8.54%
CCn1ccnc1CN1CCCN(C(=O)Cn2nc(C)cc2C)CC1,-2.55%,0%,9.91%,-9.39%,1.08%,-0.21%,3.31%,-12.9%,-1.91%,0%,-14.3%
